In PubChem BioAssay:
Active and inactive are the calls of the source. Unless noted, no rule for the calls is given here.

Legend:
[1] = tested on: Wnt5a (protein binding on small-molecule microarray); assay: Wnt5a binders on small-molecule microarray, primary screen, biophysical, 635/667 nm fluorescence (AID 1142); details: 635 nm fluorescence, higher = more signal;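 also: fluorescence read at 667 nm with signal to noise per printed feature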
[2] = cell viability in Huh7 cells, primary screen, cytotoxicity control for HCV replication inhibitor project, CellTiter-Glo luminescence, basal, 48 h (AID 1143); details: Huh7 HCV replicon, higher = more signal, called active from +8 up or from −8 down;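 also: Huh7 hepatoma cells carrying a hepatitis C replication reporter with no stimulus; test concentration not given here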
[3] = P. aeruginosa biofilm formation inhibitors, primary screen, PAO1 strain, BacTiter-Glo luminescence, LB-PBS (AID 1144); details: 12 h, higher = more signal
[4] = CREB reporter modulators without forskolin, primary screen, cell-based, PC12, CRE-LacZ reporter, unstimulated (AID 1145); details: no forskolin, luminescence, 4.5 h, higher = more signal, called active from +8 up or from −8 down
[5] = CREB reporter modulators under forskolin, primary screen, cell-based, PC12, CRE-LacZ reporter, forskolin-stimulated (AID 1146); details: luminescence, 4.5 h, higher = more signal, called active from +8 up or from −8 down;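 also: PC12 cells with 6xCRE LacZ reporter stimulated by forskolin 10 µM; beta-galactosidase reporter signal reflecting CREB driven transcription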
[6] = target: Streptavidin (Streptomyces avidinii) (UniProt P22629); assay: streptavidin binders on small-molecule microarray, primary screen, artefact control for SMM compound annotation, biophysical, 635/667 nm fluorescence (AID 1147); details: streptavidin binding, higher = more signal;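 also: signal reflects streptavidin binding to arrayed compounds as a control protein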
Sequence of Streptavidin (Streptomyces avidinii) (P22629 whole entry, looked up): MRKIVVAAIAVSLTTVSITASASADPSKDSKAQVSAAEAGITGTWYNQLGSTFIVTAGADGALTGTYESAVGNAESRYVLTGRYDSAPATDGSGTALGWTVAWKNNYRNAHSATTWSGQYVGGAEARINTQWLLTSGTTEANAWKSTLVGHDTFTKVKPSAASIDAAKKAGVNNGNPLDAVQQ

[7] = small-molecule binders of probe aInhba, primary screen, biochemical, small-molecule microarray, 635/667 nm fluorescence (AID 1148); details: higher = more signal;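 also: score merges 667nm spot fluorescence with signal-to-noise for antibody binding to printed compounds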
Torsin-1A (Homo sapiens) [8] = target: Torsin-1A (Homo sapiens) (UniProt O14656); assay: torsin A binders from cell lysate, primary screen, small-molecule microarray, wild-type, 635/667 nm (AID 1149); details: COS7 hTOR1A-WT lysate, 635 nm fluorescence, higher = more signal
Sequence of Torsin-1A (Homo sapiens) (O14656 whole entry, looked up): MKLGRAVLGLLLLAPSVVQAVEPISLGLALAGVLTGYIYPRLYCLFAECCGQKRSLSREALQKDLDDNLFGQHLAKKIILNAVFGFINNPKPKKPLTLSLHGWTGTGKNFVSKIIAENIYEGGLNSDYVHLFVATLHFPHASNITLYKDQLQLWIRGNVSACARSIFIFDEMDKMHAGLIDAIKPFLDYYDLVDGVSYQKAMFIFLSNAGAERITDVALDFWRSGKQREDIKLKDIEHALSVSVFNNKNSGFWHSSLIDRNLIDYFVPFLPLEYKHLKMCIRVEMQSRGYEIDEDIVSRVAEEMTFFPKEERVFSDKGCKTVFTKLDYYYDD

Torsin-1A (Homo sapiens) [9] = target: Torsin-1A (Homo sapiens) (UniProt O14656); assay: small-molecule binders of mutant TOR1A in lysate, primary screen, cell lysate, small-molecule microarray, COS7 lysate, 635/667 nm fluorescence (AID 1150); details: COS7 hTOR1A mutant lysate, 635 nm fluorescence, higher = more signal;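 also: score pools 667 nm emission and signal to noise measuring lysate protein binding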
[10] = tested on: Sonic hedgehog protein (Shh); assay: small-molecule binders of Shh protein, primary screen, biochemical, small-molecule microarray, 635/667 nm fluorescence (AID 1151); details: small-molecule microarray binding, 635 nm fluorescence; higher = more signal;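 also: Shh protein binding to compounds spotted on small-molecule microarray slides; score combines spot fluorescence intensity with signal-to-noise across triplicate slides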
[11] = E. coli DRC41 culture turbidity changes, primary screen, E. coli filamentation inducer project, strain DRC41, OD650, 48 h (AID 1152);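 also: E. coli MC1000 strain DRC41 lacking acrAB efflux pump and sulA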; details: E. coli DRC41 (acrAB sulA), higher = more signal, called active from +8 up or from −8 down
[12] = small-molecule binders of probe aLefty1, primary screen, biochemical, small-molecule microarray, 635/667 nm fluorescence (AID 1153); details: higher = more signal;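 also: score merges spot fluorescence with signal-to-noise ratio from the scanned slide images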
[13] = PSAC antagonists in infected red cells, primary screen, cell-based, P. falciparum Indochina, OD700, 1 h (AID 1154); details: P. falciparum Indochina infected RBC osmotic lysis, higher = more signal, called active from +8 up or from −8 down
[14] = PSAC antagonists in infected red cells, primary screen, cell-based, P. falciparum Indochina, OD700, 2 h (AID 1155);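 also: lysis reports solute entry through the parasite surface anion channel PSAC; channel blockers reduce lysis of infected cells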; details: P. falciparum Indochina infected erythrocytes, osmotic lysis OD700; higher = more signal, called active from +8 up or from −8 down
[15] = osmotic lysis modulators in infected erythrocytes, primary screen, PSAC antagonist project, cell-based, P. falciparum Indochina, OD700, 3 h (AID 1156); details: higher = more signal, called active from +8 up or from −8 down
[16] = PSAC antagonists in infected red cells, primary screen, cell-based, P. falciparum Indochina, OD700, 18 h (AID 1157); details: P. falciparum Indochina infected erythrocytes, osmotic lysis OD700, 18 h; higher = more signal, called active from +8 up or from −8 down
[17] = modulators of S6 phosphorylation in cells, primary screen, cell-based, A549, cytoblot, luminescence, serum-stimulated (AID 1158); details: A549 phospho-S6 cytoblot, 5 h, higher = more signal;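 also: serum-stimulated A549 lung adenocarcinoma cells; signal is phosphorylated S6 detected by cytoblot immunostaining with HRP secondary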
[18] = target: NADPH oxidase 2 (Homo sapiens) (UniProt P04839); assay: NOX2-dependent H2O2 signal modulators, primary screen, NOX inhibitor project, cell-based, HEK293-NOX2, PMA-stimulated, Amplex Red fluorescence (AID 1159); details: 45 min, higher = more signal, called active from +8 up or from −8 down; also: test concentration not given here
Sequence of NADPH oxidase 2 (Homo sapiens) (P04839 whole entry, looked up): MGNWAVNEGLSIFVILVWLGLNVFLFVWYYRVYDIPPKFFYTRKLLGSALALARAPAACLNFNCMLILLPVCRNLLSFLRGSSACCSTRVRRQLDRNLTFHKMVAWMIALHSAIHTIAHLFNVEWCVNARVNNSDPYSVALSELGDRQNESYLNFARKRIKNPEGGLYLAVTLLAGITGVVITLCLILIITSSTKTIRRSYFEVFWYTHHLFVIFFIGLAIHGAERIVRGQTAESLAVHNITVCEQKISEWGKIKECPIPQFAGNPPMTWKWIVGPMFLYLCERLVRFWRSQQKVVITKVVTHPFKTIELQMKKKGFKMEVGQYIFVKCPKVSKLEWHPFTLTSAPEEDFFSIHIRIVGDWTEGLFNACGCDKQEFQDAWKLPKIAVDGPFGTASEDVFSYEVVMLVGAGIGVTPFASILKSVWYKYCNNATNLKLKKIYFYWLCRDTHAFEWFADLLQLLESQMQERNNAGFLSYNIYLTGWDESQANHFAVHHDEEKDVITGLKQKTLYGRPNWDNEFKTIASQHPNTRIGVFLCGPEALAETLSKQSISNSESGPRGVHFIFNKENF

[19] = target: NADPH oxidase 4 (Homo sapiens) (UniProt Q9NPH5); assay: NOX4-dependent H2O2 signal modulators, primary screen, NOX inhibitor project, cell-based, HEK293-NOX4, tetracycline-induced, Amplex Red fluorescence (AID 1160); details: 45 min, higher = more signal, called active from +8 up or from −8 down
Sequence of NADPH oxidase 4 (Homo sapiens) (Q9NPH5 whole entry, looked up): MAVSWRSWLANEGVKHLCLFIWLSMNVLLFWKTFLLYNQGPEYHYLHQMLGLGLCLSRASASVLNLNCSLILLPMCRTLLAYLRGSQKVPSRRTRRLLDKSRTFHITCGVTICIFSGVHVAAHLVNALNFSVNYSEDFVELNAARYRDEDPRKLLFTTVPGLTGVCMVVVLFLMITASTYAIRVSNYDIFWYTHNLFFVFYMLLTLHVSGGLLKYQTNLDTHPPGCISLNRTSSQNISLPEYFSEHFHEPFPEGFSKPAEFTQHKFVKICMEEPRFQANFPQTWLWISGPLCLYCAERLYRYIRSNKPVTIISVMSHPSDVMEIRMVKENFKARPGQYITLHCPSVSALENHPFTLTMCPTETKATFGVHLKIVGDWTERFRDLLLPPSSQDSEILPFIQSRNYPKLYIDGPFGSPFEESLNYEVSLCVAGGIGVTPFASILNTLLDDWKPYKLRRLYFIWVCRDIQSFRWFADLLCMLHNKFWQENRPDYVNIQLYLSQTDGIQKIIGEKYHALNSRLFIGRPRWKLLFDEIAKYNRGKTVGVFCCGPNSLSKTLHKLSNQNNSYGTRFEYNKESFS

[20] = target: NADPH oxidase 5 (Homo sapiens) (UniProt Q96PH1); assay: NOX5-dependent H2O2 signal modulators, primary screen, NOX inhibitor project, cell-based, HEK293-NOX5, Amplex Red fluorescence (AID 1161); details: HEK293-NOX5, ionomycin, 45 min, higher = more signal
Sequence of NADPH oxidase 5 (Homo sapiens) (Q96PH1 whole entry, looked up): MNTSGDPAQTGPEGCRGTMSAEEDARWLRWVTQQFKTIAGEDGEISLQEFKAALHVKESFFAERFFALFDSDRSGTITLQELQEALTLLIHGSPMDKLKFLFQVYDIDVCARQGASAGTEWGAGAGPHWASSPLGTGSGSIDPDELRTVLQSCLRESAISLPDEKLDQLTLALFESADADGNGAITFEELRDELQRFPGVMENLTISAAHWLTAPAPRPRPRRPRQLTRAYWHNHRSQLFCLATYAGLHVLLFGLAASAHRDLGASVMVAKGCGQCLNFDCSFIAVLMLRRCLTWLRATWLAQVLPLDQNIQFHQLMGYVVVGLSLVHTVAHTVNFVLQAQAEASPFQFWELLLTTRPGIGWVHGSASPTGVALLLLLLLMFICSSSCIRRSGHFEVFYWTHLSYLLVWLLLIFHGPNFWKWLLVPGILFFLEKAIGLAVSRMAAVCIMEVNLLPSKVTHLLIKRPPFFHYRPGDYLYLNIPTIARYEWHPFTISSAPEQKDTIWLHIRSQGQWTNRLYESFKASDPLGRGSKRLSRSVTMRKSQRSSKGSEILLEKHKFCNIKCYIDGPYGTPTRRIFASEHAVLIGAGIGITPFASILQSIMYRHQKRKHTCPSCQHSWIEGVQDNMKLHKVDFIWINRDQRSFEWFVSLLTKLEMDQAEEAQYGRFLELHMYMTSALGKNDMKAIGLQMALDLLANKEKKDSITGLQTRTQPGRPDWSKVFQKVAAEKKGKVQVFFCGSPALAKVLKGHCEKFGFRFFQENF

| SMILES | composite z-score [1] | z-score [2] | z-score [3] | z-score [4] | z-score [5] | composite z-score [6] | composite z-score [7] | composite z-score (Torsin-1A (Homo sapiens) [8]) | composite z-score (Torsin-1A (Homo sapiens) [9]) | composite z-score [10] | z-score [11] | composite z-score [12] | z-score [13] | z-score [14] | z-score [15] | z-score [16] | z-score [17] | z-score [18] | z-score [19] | z-score [20] |
| --- | --- | --- | --- | --- | --- | --- | --- | --- | --- | --- | --- | --- | --- | --- | --- | --- | --- | --- | --- | --- |
| C[C@@H](c1ccccc1)N1C(=O)[C@H]2[C@H]3[C@H](O)[C@H](O)CC(=NOCc4ccccc4)[C@H]3CC[C@H]2C1=O | -0.0159 | -0.416 (inactive) | 0.576 (inactive) | 0.0687 (inactive) | 0.0517 (inactive) | 0.587 | -0.183 | -0.0911 | 0.651 | 0.378 | 0.331 (inactive) | -0.0518 | 31.6 (active) | 6.36 (inactive) | 0.321 (inactive) | 1.21 (inactive) | -0.182 | -1.53 (inactive) | 0.0357 (inactive) | -3.27 |
| CON=C[C@@H](C)[C@H](OCc1ccccc1)C(C)C | 0.103 | -1.83 (inactive) | -1.54 (inactive) | 0.987 (inactive) | -0.278 (inactive) | -0.0087 | -0.0963 | 0.537 | -0.253 | 0.224 | -2.85 (inactive) | -0.378 | 0.0221 (inactive) | 0.234 (inactive) | 0.718 (inactive) | -1.37 (inactive) | 0.564 | -0.307 (inactive) | -1.21 (inactive) | -0.786 |
| COc1ccc(O[C@H]2C=C[C@@H](c3ccccc3)O[C@@H]2CON=C(C)CCN2CCc3nc(-c4ccccc4)c(-c4ccccc4)cc3C2)cc1 | -0.193 | -0.203 (inactive) | -0.18 (inactive) | 1.62 (inactive) | 0.703 (inactive) | 0.852 | -0.0719 | -0.449 | -0.199 | 0.194 | -1.59 (inactive) | -0.101 | 2.48 (inactive) | 1.25 (inactive) | 0.855 (inactive) | 0.71 (inactive) | -0.0313 | 0.168 (inactive) | 0.00405 (inactive) | -0.434 |
| COc1cccc([C@H]2Oc3ccc(OC)cc3C(=NO[C@H](C)c3cn([C@H](CO)Cc4ccccc4)nn3)[C@@H]2O)c1 | -0.0943 | 0.474 (inactive) | 0.829 (inactive) | 3.87 (inactive) | -0.345 (inactive) | -0.706 | -0.104 | -0.0667 | 1.44 | 0.326 | 0.348 (inactive) | -0.142 | 1.38 (inactive) | 0.0637 (inactive) | 0.151 (inactive) | 0.22 (inactive) | -0.16 | -0.809 (inactive) | 0.364 (inactive) | -0.781 |
| CCOC(=O)NN=C1C[C@@H](O)[C@@H](O)[C@@H]2[C@@H]3C(=O)N(c4cccc(Oc5ccccc5)c4)C(=O)[C@@H]3CC[C@H]12 | 0.0643 | -1.16 (inactive) | -0.215 (inactive) | 0.523 (inactive) | 0.583 (inactive) | 0.948 | -0.129 | 0.933 | 0.0519 | 0.206 | 0.0433 (inactive) | -0.0958 | 1.6 (inactive) | -1.04 (inactive) | 0.0278 (inactive) | -1.58 (inactive) | 0.742 | -0.515 (inactive) | 0.209 (inactive) | -1.33 |
| CO[C@@H]1COC(=O)[C@@H]2CCCN2C(=O)[C@@H](C)COC(=O)CC=C[C@H]1C | 0.667 | -0.193 (inactive) | -1.09 (inactive) | 1.03 (inactive) | 0.828 (inactive) | 0.119 | -0.0427 | 0.826 | 0.962 | 0.895 | -0.481 (inactive) | 0.0553 | 0.202 (inactive) | -0.116 (inactive) | 0.601 (inactive) | 0.0246 (inactive) | -0.641 | -0.48 (inactive) | 0.393 (inactive) | 0.0919 |
| C=CC[C@@H]1C=C[C@H](ON=C2[C@H]3CCn4c(=O)n(-c5ccccc5)c(=O)n4[C@H]3[C@H](O)[C@@H]3O[C@H]23)[C@@H](CO)O1 | 0.132 | 1.17 (inactive) | -0.0199 (inactive) | 0.164 (inactive) | 0.312 (inactive) | 0.43 | -0.0736 | -0.207 | 0.369 | 0.23 | -0.263 (inactive) | -0.28 | 1.56 (inactive) | 1.07 (inactive) | 0.204 (inactive) | 0.588 (inactive) | -1.02 | -0.276 (inactive) | 0.964 (inactive) | 0.394 |
| CCOC(=O)[C@H](CC(C)C)NC(=O)CCC1CC(OC(=O)NCCc2ccc(F)cc2)CC2(CCCC(COC(=O)NCCc3ccc(Cl)cc3)O2)O1 (stereo not given in full) | 0.555 | -1.54 (inactive) | -0.204 (inactive) | 1.75 (inactive) | 0.214 (inactive) | 0.645 | -0.125 | 0.601 | 0.385 | 1.62 | -1.29 (inactive) | 0.18 | 2.96 (inactive) | -0.44 (inactive) | 0.235 (inactive) | 0.0264 (inactive) | -0.146 | 0.333 (inactive) | 1.32 (inactive) | 1.33 |
